We go through twelve molecules from PubChem BioAssay (NCI).

Some test systems named below: NCI-H23 lung; NCI-H226 lung; NCI-H322M lung; HOP-62 NSCLC; NCI-H460 lung; HOP-92 NSCLC; NCI-H522 lung; A549/ATCC NSCLC; 786-0 renal; COLO 205 colon.
Common to all, as to experiment: NCI-60 one-dose screen, 48 h (100 = growth as untreated, 0 = no growth, -100 = all killed)
Settings in all cases: 10 µM unless noted

The panel holds about 83,000 compounds, 20% with a hit somewhere; the sample as a whole holds those more often.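 Percent growth is the endpoint: 0 to 100 indicates growth inhibition (40 means 60% inhibition), 0 means no net growth, and negative values indicate cell death.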 Values without a mark were called inactive. Calls of active or inactive are those of the source. Rule for the calls: active = growth percent below 10; inactive = the rest.

For the molecule `Cn1c2c(c3ccc(Cl)c(Cl)c31)C(C#N)C(C)(C)NC2=O` (stereo not given), the growth in the assay on NCI-H23 lung was 97.6%; in the assay with NCI-H226 lung it was 59.4%; in the assay with NCI-H322M lung, 91.4%; in the assay with HOP-62 NSCLC, 90.7%; with NCI-H460 lung it was 91%; in the assay on HOP-92 NSCLC, 72.8%. Moreover, the growth in the assay with NCI-H522 lung was 55.8%; in the assay with A549/ATCC NSCLC, 89.5%; with 786-0 renal it was 69.3%; with COLO 205 colon, 92.2%.
Turning to `CCN1C(=O)N(CC)C2C1NC(=S)N2/N=C/c1ccc(C(F)(F)F)cc1` (stereo not given), the growth was 79.8% in the assay with NCI-H23 lung; 74.2% with NCI-H226 lung; 82.5% in the assay on NCI-H322M lung; 71.2% in the assay on HOP-62 NSCLC; 75.6% in the assay on NCI-H460 lung; 50.6% in the assay on HOP-92 NSCLC. In addition, the growth in the assay on NCI-H522 lung was 48.2%; in the assay with A549/ATCC NSCLC, 39.8%; in the assay with 786-0 renal, 79.7%; with COLO 205 colon, 80.7%.
Turning to `N#CSc1c[nH]c2cccc(/C=C/C(=O)/C=C(O)/C=C/c3cccc4[nH]cc(SC#N)c34)c12`, the growth in the assay with NCI-H23 lung is -36.8% (active); in the assay on NCI-H226 lung, -73.1% (active); in the assay with NCI-H322M lung, -47.5% (active); in the assay with HOP-62 NSCLC, -32.6% (active); with NCI-H460 lung, -22.9% (active); in the assay with HOP-92 NSCLC, -72% (active). The growth in the assay on NCI-H522 lung is -68.2% (active); in the assay with A549/ATCC NSCLC, -69.7% (active); in the assay on 786-0 renal, -60.3% (active); in the assay with COLO 205 colon, -77.7% (active).
For the molecule `Cc1[nH]c(C2CC(c3ccc(C(F)(F)F)c(F)c3)=NN2c2ccccc2)c(C)c1C(=O)NCC(F)(F)F` (stereo not given), the growth is 89% with NCI-H23 lung; 77.2% in the assay with NCI-H226 lung; 88% in the assay with NCI-H322M lung; 91.4% with HOP-62 NSCLC; 94.2% in the assay with NCI-H460 lung; 113% in the assay with HOP-92 NSCLC. Moreover, the growth in the assay with NCI-H522 lung was 89.5%; in the assay on A549/ATCC NSCLC, 84.8%; in the assay on 786-0 renal it was 90.7%; in the assay on COLO 205 colon, 93.7%.
Turning to `CCN1CCN(CCNc2nccc(-c3c(-c4ccc(F)c(OC)c4)nc4sccn34)n2)S1(=O)=O`, the growth in the assay with NCI-H23 lung was 78.2%; with NCI-H226 lung it was 109%; with NCI-H322M lung, 83.4%; with HOP-62 NSCLC, 87.7%; in the assay with NCI-H460 lung it was 56.1%; in the assay with HOP-92 NSCLC, 54.4%. Further, the growth was 63% with NCI-H522 lung, 73.3% with A549/ATCC NSCLC, 102% in the assay on 786-0 renal and 62.3% in the assay on COLO 205 colon.
Consider `CC1(C)CC2=C3C=C[C@@H]4[C@@]5(C)CCC(=O)C(C)(C)[C@@H]5CC[C@@]4(C)[C@]3(C)CC[C@@]2(C(=O)O)C[C@H]1O`, for which the growth was 23.2% with NCI-H23 lung; 25.5% in the assay with NCI-H226 lung; 26.6% in the assay on NCI-H322M lung; 30.1% in the assay with HOP-62 NSCLC; 18% in the assay on NCI-H460 lung; -7.2% (active) in the assay on HOP-92 NSCLC. In addition, the growth in the assay on NCI-H522 lung was 26.4%; with A549/ATCC NSCLC it was 26.3%; with 786-0 renal it was 17.2%; in the assay on COLO 205 colon, 29.2%.
Turning to `CCOc1cccc(/C=N/NC(=O)c2cccc(Nc3ccnc(C(F)(F)F)c3)c2)c1O`, the growth is 24.9% with NCI-H23 lung; 32.9% in the assay with NCI-H226 lung; 36.5% in the assay on NCI-H322M lung; 12.3% in the assay with HOP-62 NSCLC; 7.86% (active) in the assay with NCI-H460 lung; 51.3% with HOP-92 NSCLC. The growth in the assay with NCI-H522 lung is 40.4%; with A549/ATCC NSCLC it was 38%; in the assay on 786-0 renal it was 2.63% (active); in the assay with COLO 205 colon it was 37%.
As for `COc1ccc(C2=NN(C(C)=O)C(c3cn(-c4ccccc4)nc3-c3ccc(Cl)cc3)C2)cc1` (stereo not given), the growth in the assay on NCI-H23 lung is 9.25% (active); with NCI-H226 lung, 33.6%; in the assay with NCI-H322M lung it was 47.8%; in the assay with HOP-62 NSCLC, -19.3% (active); in the assay on NCI-H460 lung, 5.58% (active); with HOP-92 NSCLC, 18.1%. Also, the growth in the assay on NCI-H522 lung is 47.5%; in the assay on A549/ATCC NSCLC, 14.3%; with 786-0 renal, -17.5% (active); with COLO 205 colon, 4.9% (active).
Regarding `O=C(/C=C/C12c3ccccc3C(c3ccccc31)C1C(=O)NC(=O)C12)c1ccc(Br)cc1` (stereo not given), the growth in the assay with NCI-H23 lung is 50%; with NCI-H226 lung it was 94.4%; in the assay on NCI-H322M lung, 55.8%; in the assay with HOP-62 NSCLC it was 56.3%; in the assay on NCI-H460 lung, 34.6%; in the assay on HOP-92 NSCLC it was 74.5%. Further, the growth was 47.1% in the assay on NCI-H522 lung, 50.2% in the assay with A549/ATCC NSCLC, 69.2% in the assay on 786-0 renal and 58.8% in the assay on COLO 205 colon.
As for `O=C1/C(=C/c2ccc(O)c(O)c2)COc2ccc(-c3ccccc3)cc21`, the growth in the assay with NCI-H23 lung is 35.8%; in the assay with NCI-H226 lung, 36.2%; in the assay on NCI-H322M lung, 54.8%; in the assay on HOP-62 NSCLC it was 77.5%; with NCI-H460 lung, 13.7%; in the assay on HOP-92 NSCLC it was 1.73% (active). For the same molecule, the growth in the assay on NCI-H522 lung is -67.2% (active); in the assay with A549/ATCC NSCLC, 31.8%; with 786-0 renal, 24.8%; in the assay on COLO 205 colon it was 5.4% (active).
In the case of `O=C(CCCCCCN1CC(=O)N2[C@H](c3ccc(Cl)cc3)c3[nH]c4ccccc4c3C[C@@H]2C1=O)NO`, the growth is 60.2% in the assay on NCI-H23 lung; 84.1% in the assay with NCI-H226 lung; 64.1% in the assay on NCI-H322M lung; 61.9% in the assay with HOP-62 NSCLC; 54.2% in the assay on NCI-H460 lung; 44.4% in the assay with HOP-92 NSCLC. For the same molecule, the growth in the assay on NCI-H522 lung was 32.8%; in the assay with A549/ATCC NSCLC, 90.1%; in the assay on 786-0 renal, 92.9%; in the assay with COLO 205 colon, 57.3%.
As to `CCn1c(-c2cc3c([nH]c4ccccc43)c(-c3cccc(O)c3)n2)n[nH]c1=S`, the growth was 68.4% with NCI-H23 lung; 75.9% in the assay with NCI-H226 lung; 73.2% in the assay on NCI-H322M lung; 18.3% in the assay with HOP-62 NSCLC; 47.1% in the assay with NCI-H460 lung; 12.7% in the assay on HOP-92 NSCLC. The growth in the assay with NCI-H522 lung was -10.6% (active); in the assay on A549/ATCC NSCLC, 38%; in the assay on 786-0 renal it was 13.5%; in the assay on COLO 205 colon, 92.5%.
